# Assay results taken from the supplement of paper PMC4022240.
# ± gives the standard deviation.
# T1: HaloTag-ATRX ADD domain (163-292)
# T1 chain: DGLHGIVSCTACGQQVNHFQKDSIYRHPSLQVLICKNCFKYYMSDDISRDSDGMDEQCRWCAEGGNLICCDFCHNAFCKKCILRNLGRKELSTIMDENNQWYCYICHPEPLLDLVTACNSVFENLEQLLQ
# Experiments:
# Experiment in all cases: peptide microarray binding signal (635 nm), min-max normalized on array (fraction of array maximum); higher = stronger binding
# Settings in all cases: peptide region: H3 5-17
# [1] = biological target: T1, HaloTag-ATRX ADD domain (163-292)
# Method in brief: (§1)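 Within each library, mean intensities of triplicate spots were min-max scaled to give the binding signal. The spots were histone 13-mer peptide–cellulose conjugates on nitrocellulose with a Cy3 tracer, blocked overnight at 4°C. They were then probed for 1 h at 4°C using biotin-labelled HaloTag reader fusions (10 nM to 1 μM) with streptavidin-Alexa Fluor 647 or rabbit histone antibodies (1:10,000 to 1:2,000) with anti-rabbit Alexa 647, and scanned at 635 nm for signal and 532 nm for misprints on an Axon GenePix 4000B.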
# [2] = biological target: HaloTag-ING2 PHD (mouse Ing2 200-280)
# Method in brief: as §1
# [3] = biological target: anti-H3K4me3 antibody ab8580
# Method in brief: as §1
# [4] = biological target: anti-H3K9me3 antibody ab8898
# Method in brief: as §1
# [5] = peptide modifications: H3R8me2a H3K9me2, binder concentration: 1:2,000 dilution
# [6] = peptide modifications: H3R8me2a H3K9me2, binder concentration: 1:10,000 dilution
# [7] = peptide modifications: H3R8me2s, binder concentration: 1:2,000 dilution
# [8] = peptide modifications: H3R8me2s, binder concentration: 1:10,000 dilution
# [9] = peptide modifications: H3R8me2s H3K9me1, binder concentration: 1:2,000 dilution
# [10] = peptide modifications: H3R8me2s H3K9me1, binder concentration: 1:10,000 dilution
# [11] = peptide modifications: H3R8me2a H3K9me1, binder concentration: 1:2,000 dilution
# [12] = peptide modifications: H3R8me2a H3K9me1, binder concentration: 1:10,000 dilution
# [13] = peptide modifications: H3R8me2s H3T11ph, binder concentration: 1:2,000 dilution
# [14] = peptide modifications: H3R8me2s H3T11ph, binder concentration: 1:10,000 dilution
# [15] = peptide modifications: H3R8me1 H3K9me3, binder concentration: 1:2,000 dilution
# [16] = peptide modifications: H3R8me1 H3K9me3, binder concentration: 1:10,000 dilution
# [17] = peptide modifications: H3R8me2s H3K9me2, binder concentration: 1:2,000 dilution
# [18] = peptide modifications: H3R8me2s H3K9me2, binder concentration: 1:10,000 dilution
# [19] = peptide modifications: H3R8me1 H3S10ph, binder concentration: 1:2,000 dilution
# [20] = peptide modifications: H3R8me1 H3S10ph, binder concentration: 1:10,000 dilution
# [21] = peptide modifications: H3S10ph H3K14me1, binder concentration: 1:2,000 dilution
# [22] = peptide modifications: H3S10ph H3K14me1, binder concentration: 1:10,000 dilution
# [23] = peptide modifications: H3R8me2a H3T11ph, binder concentration: 1:2,000 dilution
# [24] = peptide modifications: H3R8me2a H3T11ph, binder concentration: 1:10,000 dilution
binder,measurement,setting,value
QTARKSTGGKAPR [H3 5-17 Q T A Rme2a Kme2 S T G G K A P R],peptide microarray binding signal,"[1]; peptide modifications: H3R8me2a H3K9me2, binder concentration: 50 nM",0.007555 ± 2.4e-05
same,peptide microarray binding signal,"[1]; peptide modifications: H3R8me2a H3K9me2, binder concentration: 500 nM",0.0185 ± 0.0016
same,peptide microarray binding signal,"[2]; peptide modifications: H3R8me2a H3K9me2, binder concentration: 10 nM",0.0456 ± 0.0053
same,peptide microarray binding signal,"[2]; peptide modifications: H3R8me2a H3K9me2, binder concentration: 100 nM",0.0526 ± 0.0031
same,peptide microarray binding signal,[3]; [5],0.032 ± 0.0036
same,peptide microarray binding signal,[3]; [6],0.0252 ± 0.0039
same,peptide microarray binding signal,[4]; [5],0.185 ± 0.023
same,peptide microarray binding signal,[4]; [6],0.104 ± 0.0059
QTARKSTGGKAPR [H3 5-17 Q T A Rme2s K S T G G K A P R],peptide microarray binding signal,"[1]; peptide modifications: H3R8me2s, binder concentration: 50 nM",0.00245 ± 0.00023
same,peptide microarray binding signal,"[1]; peptide modifications: H3R8me2s, binder concentration: 500 nM",0.00352 ± 0.00033
same,peptide microarray binding signal,"[2]; peptide modifications: H3R8me2s, binder concentration: 10 nM",0.00412 ± 0.00015
same,peptide microarray binding signal,"[2]; peptide modifications: H3R8me2s, binder concentration: 100 nM",0.00184 ± 6.7e-05
same,peptide microarray binding signal,[3]; [7],0.0129 ± 0.0069
same,peptide microarray binding signal,[3]; [8],0.0128 ± 0.0042
same,peptide microarray binding signal,[4]; [7],0.00237 ± 0.00021
same,peptide microarray binding signal,[4]; [8],0.00415 ± 0.00028
QTARKSTGGKAPR [H3 5-17 Q T A Rme2s Kme S T G G K A P R],peptide microarray binding signal,"[1]; peptide modifications: H3R8me2s H3K9me1, binder concentration: 50 nM",0.0141 ± 0.0025
same,peptide microarray binding signal,"[1]; peptide modifications: H3R8me2s H3K9me1, binder concentration: 500 nM",0.0312 ± 0.016
same,peptide microarray binding signal,"[2]; peptide modifications: H3R8me2s H3K9me1, binder concentration: 10 nM",0.0334 ± 0.0012
same,peptide microarray binding signal,"[2]; peptide modifications: H3R8me2s H3K9me1, binder concentration: 100 nM",0.0522 ± 0.0014
same,peptide microarray binding signal,[3]; [9],0.0185 ± 0.0025
same,peptide microarray binding signal,[3]; [10],0.0237 ± 0.00078
same,peptide microarray binding signal,[4]; [9],0.0146 ± 0.0028
same,peptide microarray binding signal,[4]; [10],0.0153 ± 0.0016
QTARKSTGGKAPR [H3 5-17 Q T A Rme2a Kme S T G G K A P R],peptide microarray binding signal,"[1]; peptide modifications: H3R8me2a H3K9me1, binder concentration: 50 nM",0.0102 ± 0.00047
same,peptide microarray binding signal,"[1]; peptide modifications: H3R8me2a H3K9me1, binder concentration: 500 nM",0.0208 ± 0.00058
same,peptide microarray binding signal,"[2]; peptide modifications: H3R8me2a H3K9me1, binder concentration: 10 nM",0.0329 ± 0.0037
same,peptide microarray binding signal,"[2]; peptide modifications: H3R8me2a H3K9me1, binder concentration: 100 nM",0.0496 ± 0.0052
same,peptide microarray binding signal,[3]; [11],0.0224 ± 0.003
same,peptide microarray binding signal,[3]; [12],0.0247 ± 0.0017
same,peptide microarray binding signal,[4]; [11],0.0228 ± 0.0036
same,peptide microarray binding signal,[4]; [12],0.0159 ± 0.0016
QTARKSTGGKAPR [H3 5-17 Q T A Rme2s K S Tph G G K A P R],peptide microarray binding signal,"[1]; peptide modifications: H3R8me2s H3T11ph, binder concentration: 50 nM",0.00458 ± 6e-05
same,peptide microarray binding signal,"[1]; peptide modifications: H3R8me2s H3T11ph, binder concentration: 500 nM",0.0138 ± 0.0057
same,peptide microarray binding signal,"[2]; peptide modifications: H3R8me2s H3T11ph, binder concentration: 10 nM",0.0277 ± 0.00076
same,peptide microarray binding signal,"[2]; peptide modifications: H3R8me2s H3T11ph, binder concentration: 100 nM",0.0321 ± 0.004
same,peptide microarray binding signal,[3]; [13],0.0081 ± 0.0027
same,peptide microarray binding signal,[3]; [14],0.00474 ± 0.00064
same,peptide microarray binding signal,[4]; [13],0.00136 ± 0.00012
same,peptide microarray binding signal,[4]; [14],0.001441 ± 1.4e-05
QTARKSTGGKAPR [H3 5-17 Q T A Rme Kme3 S T G G K A P R],peptide microarray binding signal,"[1]; peptide modifications: H3R8me1 H3K9me3, binder concentration: 50 nM",0.00652 ± 0.00076
same,peptide microarray binding signal,"[1]; peptide modifications: H3R8me1 H3K9me3, binder concentration: 500 nM",0.0104 ± 0.0013
same,peptide microarray binding signal,"[2]; peptide modifications: H3R8me1 H3K9me3, binder concentration: 10 nM",0.0116 ± 0.00032
same,peptide microarray binding signal,"[2]; peptide modifications: H3R8me1 H3K9me3, binder concentration: 100 nM",0.0168 ± 0.002
same,peptide microarray binding signal,[3]; [15],0.0438 ± 0.013
same,peptide microarray binding signal,[3]; [16],0.0394 ± 0.0046
same,peptide microarray binding signal,[4]; [15],0.185 ± 0.023
same,peptide microarray binding signal,[4]; [16],0.243 ± 0.0063
QTARKSTGGKAPR [H3 5-17 Q T A Rme2s Kme2 S T G G K A P R],peptide microarray binding signal,"[1]; peptide modifications: H3R8me2s H3K9me2, binder concentration: 50 nM",0.00545 ± 0.0001
same,peptide microarray binding signal,"[1]; peptide modifications: H3R8me2s H3K9me2, binder concentration: 500 nM",0.00886 ± 0.00071
same,peptide microarray binding signal,"[2]; peptide modifications: H3R8me2s H3K9me2, binder concentration: 10 nM",0.0168 ± 0.00063
same,peptide microarray binding signal,"[2]; peptide modifications: H3R8me2s H3K9me2, binder concentration: 100 nM",0.0228 ± 0.0012
same,peptide microarray binding signal,[3]; [17],0.0112 ± 0.0011
same,peptide microarray binding signal,[3]; [18],0.0122 ± 0.002
same,peptide microarray binding signal,[4]; [17],0.0214 ± 0.0029
same,peptide microarray binding signal,[4]; [18],0.0131 ± 0.00022
QTARKSTGGKAPR [H3 5-17 Q T A Rme K Sph T G G K A P R],peptide microarray binding signal,"[1]; peptide modifications: H3R8me1 H3S10ph, binder concentration: 50 nM",0.0079 ± 0.00028
same,peptide microarray binding signal,"[1]; peptide modifications: H3R8me1 H3S10ph, binder concentration: 500 nM",0.0149 ± 0.003
same,peptide microarray binding signal,"[2]; peptide modifications: H3R8me1 H3S10ph, binder concentration: 10 nM",0.0175 ± 0.0014
same,peptide microarray binding signal,"[2]; peptide modifications: H3R8me1 H3S10ph, binder concentration: 100 nM",0.0298 ± 0.002
same,peptide microarray binding signal,[3]; [19],0.00208 ± 0.00022
same,peptide microarray binding signal,[3]; [20],0.00217 ± 0.00011
same,peptide microarray binding signal,[4]; [19],0.00359 ± 0.00056
same,peptide microarray binding signal,[4]; [20],0.00306
QTARKSTGGKAPR [H3 5-17 Q T A R K Sph T G G Kme A P R],peptide microarray binding signal,"[1]; peptide modifications: H3S10ph H3K14me1, binder concentration: 50 nM",0.00426 ± 0.0003
same,peptide microarray binding signal,"[1]; peptide modifications: H3S10ph H3K14me1, binder concentration: 500 nM",0.007715 ± 7.2e-05
same,peptide microarray binding signal,"[2]; peptide modifications: H3S10ph H3K14me1, binder concentration: 10 nM",0.00424 ± 0.00075
same,peptide microarray binding signal,"[2]; peptide modifications: H3S10ph H3K14me1, binder concentration: 100 nM",0.0102 ± 0.0023
same,peptide microarray binding signal,[3]; [21],0.000396 ± 7e-06
same,peptide microarray binding signal,[3]; [22],0.000399
same,peptide microarray binding signal,[4]; [21],0.00077 ± 4.1e-05
same,peptide microarray binding signal,[4]; [22],0.000404 ± 4.4e-06
QTARKSTGGKAPR [H3 5-17 Q T A Rme2a K S Tph G G K A P R],peptide microarray binding signal,"[1]; peptide modifications: H3R8me2a H3T11ph, binder concentration: 50 nM",0.00567 ± 0.00028
same,peptide microarray binding signal,"[1]; peptide modifications: H3R8me2a H3T11ph, binder concentration: 500 nM",0.008 ± 0.00083
same,peptide microarray binding signal,"[2]; peptide modifications: H3R8me2a H3T11ph, binder concentration: 10 nM",0.0111 ± 0.00069
same,peptide microarray binding signal,"[2]; peptide modifications: H3R8me2a H3T11ph, binder concentration: 100 nM",0.0171 ± 0.0015
same,peptide microarray binding signal,[3]; [23],0.00181 ± 0.00016
same,peptide microarray binding signal,[3]; [24],0.00257 ± 6e-05
same,peptide microarray binding signal,[4]; [23],0.0287 ± 0.023
same,peptide microarray binding signal,[4]; [24],0.00409 ± 0.0015
